Measured values: ChEMBL document CHEMBL3988442, “University of Dundee, Small-Polar-MMV Screening Library” (2021)

Each compound was assayed against T1, Methionyl-tRNA synthetase, putative (Leishmania donovani (strain BPK282A1)) (UniProt E9BF75) (assay: Leishmania donovani Methionine tRNA synthetase (LdMetRS):v7. Dose response assay). Conditions: MAX_EFFECT 6.165703276.
T1 sequence (whole entry): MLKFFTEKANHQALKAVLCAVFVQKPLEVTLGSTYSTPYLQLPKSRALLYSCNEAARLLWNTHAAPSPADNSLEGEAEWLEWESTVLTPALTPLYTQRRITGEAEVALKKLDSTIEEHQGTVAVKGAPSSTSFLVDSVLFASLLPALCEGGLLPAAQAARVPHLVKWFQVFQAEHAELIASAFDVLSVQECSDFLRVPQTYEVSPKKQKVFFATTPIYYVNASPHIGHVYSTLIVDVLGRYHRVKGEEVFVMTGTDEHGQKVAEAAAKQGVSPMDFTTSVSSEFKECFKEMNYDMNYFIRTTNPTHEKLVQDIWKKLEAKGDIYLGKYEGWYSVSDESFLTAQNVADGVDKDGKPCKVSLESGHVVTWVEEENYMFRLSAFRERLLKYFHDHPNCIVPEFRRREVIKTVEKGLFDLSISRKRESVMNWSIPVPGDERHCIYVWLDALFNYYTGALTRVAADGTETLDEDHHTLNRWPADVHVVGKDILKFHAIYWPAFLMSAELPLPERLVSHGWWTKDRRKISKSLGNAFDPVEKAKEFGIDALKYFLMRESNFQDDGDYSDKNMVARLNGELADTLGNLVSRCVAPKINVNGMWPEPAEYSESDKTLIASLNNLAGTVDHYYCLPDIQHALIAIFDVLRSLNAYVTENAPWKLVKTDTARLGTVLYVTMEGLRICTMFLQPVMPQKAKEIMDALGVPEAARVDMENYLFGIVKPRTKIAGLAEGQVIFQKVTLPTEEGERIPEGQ
Format: functional
Parameters: conc 80 nM, time 150 minutes

PXC50, < 4:
CN1CCN(c2nc(NCCO)c3cnn(C)c3n2)CC1
NS(=O)(=O)c1cccnc1Nc1cc(C(=O)O)cc(C(F)(F)F)c1
C[C@H](CO)Nc1nccc(Nc2ccc(F)c(F)c2)n1
